Measurements: PubChem BioAssay (EPA / NIEHS)
Several values for one entry are separate records, joined by “and”; a condition that tells them apart may be missing. Identical values can stand only once. Records with an inconclusive call do not appear. Activity calls are given as the source filed them. The calls were made as follows: active = hit-call score of the fitted dose curve at least 0.9, where 1 is the maximum; inconclusive = response in the unintended direction; inactive = score below 0.9.

These molecules were tested against rat Thyrotropin Releasing Hormone Receptor (TRH), Trhr (gene 25570) (UniProt Q01717) (assay: NVS_GPCR_rTRH: NovaScreen (NVS) G Protein-Coupled Receptor Assay for rat Thyrotropin Releasing Hormone Receptor (TRH) (AID 2283329);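 also: hit means lower bound tracer signal versus DMSO baseline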).
Chain of rat Thyrotropin Releasing Hormone Receptor (TRH), Trhr (gene 25570) (Q01717 whole entry, looked up): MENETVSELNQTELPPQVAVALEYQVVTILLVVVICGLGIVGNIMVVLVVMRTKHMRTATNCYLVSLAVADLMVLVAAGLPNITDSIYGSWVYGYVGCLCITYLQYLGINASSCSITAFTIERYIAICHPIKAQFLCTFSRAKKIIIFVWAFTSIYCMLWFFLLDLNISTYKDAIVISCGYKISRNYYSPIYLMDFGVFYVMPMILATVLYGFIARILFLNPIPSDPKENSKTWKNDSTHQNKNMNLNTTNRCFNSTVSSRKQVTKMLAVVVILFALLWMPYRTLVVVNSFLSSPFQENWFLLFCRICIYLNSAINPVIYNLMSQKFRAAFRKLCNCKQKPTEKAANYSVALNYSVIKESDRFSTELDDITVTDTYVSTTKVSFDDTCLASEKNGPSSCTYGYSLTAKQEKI
Outline: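 Cell-free radioligand binding on rat forebrain membranes; bound tracer measured by filter-based scintillation counting 4 hours after dosing. Loss of signal versus DMSO baseline indicates displacement; primary screen at 25 uM in duplicate, actives then run in concentration series.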

SMILES | outcome
O=C1OC(=O)c2c(Cl)c(Cl)c(Cl)c(Cl)c21 | inactive
C=C[Si]1(C)O[Si](C)(C=C)O[Si](C)(C=C)O[Si](C)(C=C)O1 (stereo not given) | inactive
CN1CCOCC1 | inactive
c1ccc(Oc2ccccc2)cc1 | inactive
CCC(=O)O[C@@H]1C[C@H]2CC[C@]1(C)C2(C)C | inactive
OC[C@H]1O[C@@H]2O[C@H]3[C@H](O)[C@@H](O)[C@@H](O[C@H]4[C@H](O)[C@@H](O)[C@@H](O[C@H]5[C@H](O)[C@@H](O)[C@@H](O[C@H]6[C@H](O)[C@@H](O)[C@@H](O[C@H]7[C@H](O)[C@@H](O)[C@@H](O[C@H]8[C@H](O)[C@@H](O)[C@@H](O[C@H]9[C@H](O)[C@@H](O)[C@@H](O[C@H]1[C@H](O)[C@H]2O)O[C@@H]9CO)O[C@@H]8CO)O[C@@H]7CO)O[C@@H]6CO)O[C@@H]5CO)O[C@@H]4CO)O[C@@H]3CO | inactive
CN(C)c1cccc(O)c1 | inactive
O=[N+]([O-])c1ccc(O)cc1C(F)(F)F | inactive
CCOC(=O)[C@@H](C)Oc1ccc(Oc2nc3ccc(Cl)cc3o2)cc1 | inactive
CCCCCCCCN1CCCC1=O | inactive
COC(=O)c1ccc(C)cc1C1=NC(C)(C(C)C)C(=O)N1 (stereo not given) (tested in a mixture with another compound) | inactive
O=CCc1ccccc1 | inactive
CCCCCCCCC=CCCCCCCCC1=NCCN1CCO | inactive
C=CC(C)(O)CCC=C(C)C (stereo not given) | inactive
OCCc1ccccc1 | inactive
CCCCCCCCCCCCCCN(CCO)CCO | inactive
C=Cc1ccc(C)cc1 | inactive
CSCCC=O | inactive
CC(=O)O[C@H]1C[C@@H]2CC[C@@]1(C)C2(C)C | inactive
CCCCCCCCCCCC(=O)OCC(O)CO (stereo not given) | inactive
CCCCCCCCSCCO | inactive
CCOC(=O)C1OC1c1ccccc1 (stereo not given) | inactive
C1=CC2C3C=CC(C3)C2C1 (stereo not given) | inactive
CC(C=O)Cc1ccc(C(C)(C)C)cc1 (stereo not given) | inactive
CCNCCO | inactive
COS(=O)(=O)O | inactive
CCCCCC(=O)CC | inactive

What follows are molecules tested against human Peripheral-type Benzodiazepine Receptor (PBR), TSPO (gene 706) (UniProt P30536) (assay: NVS_MP_hPBR: NovaScreen (NVS) Membrane Protein Assay for human Peripheral-type Benzodiazepine Receptor (PBR) (AID 2283331);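 also: hits reduce radioligand binding relative to DMSO baseline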).
Chain of human Peripheral-type Benzodiazepine Receptor (PBR), TSPO (gene 706) (P30536 whole entry, looked up): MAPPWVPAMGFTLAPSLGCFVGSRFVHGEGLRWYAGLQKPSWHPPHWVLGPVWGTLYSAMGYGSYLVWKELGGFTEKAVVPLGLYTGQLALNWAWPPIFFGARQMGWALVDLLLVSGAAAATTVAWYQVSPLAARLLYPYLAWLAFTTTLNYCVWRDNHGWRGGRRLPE
Outline: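 Cell-free radioligand displacement, human colonic membranes, 1 h exposure. Filter radiodetection read-out. Single-concentration duplicates (25 uM), then concentration-response for actives; DMSO negative control.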

SMILES | AC50 | outcome
Cc1ccc(S(=O)(=O)Oc2ccc(N=Nc3ccc(-c4ccc(N=Nc5c(O)ccc6cc(S(=O)(=O)O)cc(S(=O)(=O)O)c56)c(C)c4)cc3C)cc2)cc1 | 0.0489 µM (active) | –
COc1ccc(N=Nc2cc(C)c(N=Nc3ccc(S(=O)(=O)O)cc3)cc2OC)cc1 | 2.05 µM (active) | –
c1ccc(Oc2ccccc2)cc1 | – | inactive
CCCCCCCCCCCCCCCC(=O)OC/C=C(C)/C=C/C=C(C)/C=C/C1=C(C)CCCC1(C)C | 41.1 µM (active) | –
O=C1OC[C@H](Cc2cccc(O)c2)[C@H]1Cc1cccc(O)c1 | 8.4 µM (active) and 3.26 µM (active) | –
CN(C)C(=O)Nc1ccc(Oc2ccc(Cl)cc2)cc1 | 2.91 µM (active) | –
CCCCN(CCCC)C(=O)N(CCCC)CCCC | 20.6 µM (active) | –
Cc1cc(CCC(=O)OCCOCCOCCOC(=O)CCc2cc(C)c(O)c(C(C)(C)C)c2)cc(C(C)(C)C)c1O | 0.721 µM (active) | –
